DUSP3 inh = blocks the human dual specificity phosphatase VHR1. inhibition, % at 20 µM. P51452. recombinant VHR phosphatase, colorimetric substrate read-out. 0.7% of 50,000 active; in the data active = inhibition above about 60%
Target sequence (P51452 whole entry, looked up): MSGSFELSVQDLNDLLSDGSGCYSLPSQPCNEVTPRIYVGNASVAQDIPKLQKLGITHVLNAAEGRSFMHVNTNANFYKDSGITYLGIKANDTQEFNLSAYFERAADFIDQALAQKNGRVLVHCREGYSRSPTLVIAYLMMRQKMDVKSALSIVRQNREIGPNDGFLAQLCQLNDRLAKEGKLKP
Of the large screens only hits and unclear results are named; the others gave an inactive call. Only a selection was taken, and hits are over-represented in it overall.

O=C(Nc1ccccc1)Nc1nnc(C(c2ccccc2)c2ccccc2)s1	none
C/C(CCc1ccccc1)=N\NC(=O)CN(Cc1ccco1)S(=O)(=O)c1ccccc1	none
O=C(O)c1cnn2c(C(F)(F)F)cc(-c3cccs3)nc12	none
Cc1cc(Cl)ccc1OCC(=O)NNC(=O)c1ccc2ccccc2c1O	none
CCOc1ccc(C=Nc2ccc3c(c2)nc(C)n3C)cc1	none
CCOc1ccc(N2C(=O)/C(=C/c3ccc(C)o3)C(=O)NC2=S)cc1	none
CCOC(=O)c1ccc2c(c1)C1C=CCC1C(c1cccc3ccccc13)N2 (centres undefined)	none
CC(C)CNC(=O)CCCOc1ccc(Cl)cc1Cl	none
N#C/C(=C\c1ccc(-c2ccc3c(c2)COC3=O)o1)C(N)=O	none
COc1ccccc1N1CCN(/N=C\c2ccncc2)CC1	none
Cc1cc(Br)c(-c2ccc(/C=C3/NC(=S)NC3=O)o2)cc1C	DUSP3 inh 91
O=C(COc1ccc(Br)cc1)Nc1cc(Cl)cc(Cl)c1	none
COc1ccccc1-n1cnc2cc(NC(C)=O)ccc21	none
CCOC(=O)C1=C(C)NC(=O)NC1c1cc(OC)c(OC)c(OC)c1 (centres undefined)	none
O=C1c2ccccc2C(=O)N1CN1CCN(Cc2ccccc2)CC1	none
CC(C)=C1C(=O)NN(c2ccc(C)c(Cl)c2)C1=O	none
O=C(/C=C/c1ccco1)Nc1ccc(-c2nc3ccccc3s2)c(O)c1	DUSP3 inh 75
COc1ccc(-n2c(O)c(C3=c4ccccc4=NC3=O)sc2=O)cc1	none
CC1=C(C(=O)OCCc2ccccc2)C(c2ccccc2Cl)CC(=O)N1 (centres undefined)	none
Cc1cccc(NC(=O)c2c(NC(=O)C(C)(C)C)sc3c2CCCC3)c1	DUSP3 inh 87.9
CCn1c(CCCO)nc2ccccc21	none
CCOC(=O)CSCCOc1ccc(C=O)cc1OC	none
COc1ccc(-c2csc(Nc3ccccc3)n2)cc1	none
O=C(Cn1cc(/C=C2/C(=O)NC(=O)N(c3cccc(Cl)c3)C2=O)c2ccccc21)Nc1ccccc1	none
CCCCC1CCC(C(=O)Nc2nc3ccccc3n2C)CC1 (centres undefined)	none
O=[N+]([O-])c1ccccc1N1CCCCC1	none
Cc1ccc(C(=O)O)cc1-n1c(C)ccc1C	none
CC1=C/C(=N/S(=O)(=O)c2ccc(C)cc2)C=C(Cl)C1=O	none
COC(=O)c1c(N)sc2c1CCCCCC2	none
CCCCOC(=O)CCCN1C(=O)/C(=C/c2ccccc2)SC1=S	none
CCOc1ccc(Nc2nc(-c3c(C)nc4cc(C)ccn34)cs2)cc1	DUSP3 inh 88
CCc1c(C)sc(NC(=O)c2cccnc2)c1C(N)=O	none
CC1=C(C(=O)Nc2ccc(C)cc2)C(c2ccccc2F)NC(=O)N1 (centres undefined)	none
Cc1ccccc1NC(=O)CC1CCCCC1	none
CC12CN3CCN(C1)CC(C)(C3)C2NC(=S)Nc1ccccc1 (centres undefined)	none
CCOC(=O)/C(C#N)=C/Nc1ccc2ccccc2c1	none
Cc1ccc(-n2c(C)cc(C=C3C(=O)NC(=S)NC3=O)c2C)cc1C	none
CCc1ccccc1N(CC(=O)Nc1cccc(OC)c1)S(C)(=O)=O	none
COc1cc(/C=C2\SC(=Nc3ccc(C)c(Cl)c3)NC2=O)ccc1C	none
N#CC(C#N)=C1C(Cl)=C(Cl)c2ccccc21	DUSP3 inh 66.0
Cc1cccc(C(=O)Nc2c(C(=O)N(C)C)cnn2-c2ccccc2)c1	DUSP3 inh 69.9
CC1(c2ccccc2)CC(C)(C)N(C(=O)CN2CCOCC2)c2ccccc21 (centres undefined)	none
COc1ccc(C(=O)Nc2ccc(Cl)c(-c3nc4ccccc4s3)c2)cc1[N+](=O)[O-]	none
O=C1C(Cl)=CC(=NS(=O)(=O)c2ccc(Cl)cc2)c2ccccc21	none
CCOc1cc(/C=N/O)ccc1OCc1ccc(Cl)cc1	DUSP3 inh 116
O=C1NC(=S)S/C1=C\c1ccccc1C(=O)O	none
CCc1ccc(S(=O)(=O)Nc2c([N+](=O)[O-])ccc3ccccc23)cc1	none
O=C(O)C(Cc1ccccc1)NC(=S)Nc1ccccc1 (centres undefined)	DUSP3 inh 99
COc1ccc(C(NC(=O)CN(c2cccc(Cl)c2)S(=O)(=O)c2ccccc2)c2ccccc2)cc1 (centres undefined)	none
CC1(C)Cc2c(sc(NC(=O)COc3ccccc3)c2C#N)CS1	none
COc1ccc(-c2cc(C(=O)NCCc3ccc(OC)c(OC)c3)c3ccccc3n2)c(OC)c1	none
Brc1ccc(OCCOc2cccc(/C=N/n3cnnc3)c2)cc1	none
O=C(Nc1ccccc1)Nc1nc(C(c2ccccc2)c2ccccc2)cs1	DUSP3 inh 88
OC(CNCc1ccccc1)(c1ccccc1)c1ccc(Br)cc1 (centres undefined)	none
Cc1ccc(-n2nc3cc(C)c(NC(=O)c4cc(Cl)ccc4Cl)cc3n2)cc1	none
O=C(O)c1ccc(C(=O)c2ccccc2)o1	none
CC(C)Cn1c(SCc2ccc(Br)cc2)nc2sc3c(c2c1=O)CC(C)(C)OC3	none
CCOC(=S)N/C(=N/S(=O)(=O)c1ccc(C)cc1)c1ccccc1	none
C=CCc1cc(/C=C2\C(=O)NC(=O)N(c3cc(C)cc(C)c3)C2=O)cc(OC)c1O	none
COc1ccccc1-n1cnc2cc(NC(=O)c3ccc(C)cc3)ccc21	none
N#CC(C#N)=Cc1ccc(-c2ccc3c(c2)COC3=O)o1	none
CCOc1cc(/C=N\NC(=O)c2ccccc2Cl)cc([N+](=O)[O-])c1O	none
CC(=O)Nc1ccc(C2Nc3cc(C)c(C)cc3NC3=C2C(=O)CC(C)(C)C3)cc1 (centres undefined)	DUSP3 inh 100
CC1(C)OC(=O)C(=Cc2ccc(I)o2)C(=O)O1	DUSP3 inh 86.8
COc1cccc(/C=N/N2CCN(Cc3ccccc3Cl)CC2)c1	none
CCc1cccc(C)c1NC(=O)c1ccc(Br)o1	none
O=C(Nc1cccc(C(F)(F)F)c1)c1ccc(-c2cccc(Cl)c2)o1	none
CCOC(=O)C1NN=C(C(=O)c2ccc(OC)cc2)C1c1ccccc1Cl (centres undefined)	none
O=C1NC(=S)N(c2cccc(Br)c2)C(=O)/C1=C/c1ccco1	DUSP3 inh 89
COc1ccc(Oc2ccc(Oc3ccc(OC)cc3)cc2)cc1	none
CCOc1ccc(OC)cc1/C=N/NC(=O)c1ccc(C)cc1	none
COc1ccc(/C=C2\SC(=O)N(CCC(=O)Nc3ccccc3C)C2=O)cc1OC	none
Cc1cc(C)cc(-n2c(O)c(/C=C3\C=Nc4ccccc43)c(=O)[nH]c2=O)c1	none
NC(=O)c1c(N)sc2c1CCCCCCCCCC2	DUSP3 inh 100.4
CC(=O)Oc1cccc2c1C(=O)c1ccccc1C2=O	none
C=CCN1C(=O)/C(=C\c2ccc(-c3ccc(C)cc3Br)o2)C(=O)NC1=S	DUSP3 inh 88
Cc1ccc(C(C)C)c(OCCOc2ccc(/C=N/n3cnnc3)cc2)c1	none
Cc1cccc(/C(N)=N/OC(=O)Cc2ccc(Cl)cc2)c1	none
